Compound activity from PubChem BioAssay.
Rows were chosen to be rich in hits. Some 1.5% of all compounds tested hit in one or more screens of this group.
TMEM16A inh = TMEM16A chloride channel inhibitors, primary screen, cell-based, HTS; Anoctamin-1 (Mus musculus), Q8BHY3; HEK293 TMEM16A/YFP iodide influx fluorescence, ionomycin; normalized B-score (activity score, 25-100; higher = stronger inhibition) at 10 µM; 1.2% of 310,000 active; AID 588511, 2011;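 active = ratio plate-corrected score three or more library SD toward inhibition, starting fluorescence score within five deviations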;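 note: score derived from kinetic fluorescence span divided by baseline fluorescence per well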
DAGLB inhibitor = DAGLB lipase inhibitors, primary screen, biochemical, fluorescence, HTS; Diacylglycerol lipase-beta (Homo sapiens), Q8NCG7; HEK293T DAGLB membrane lysate, EnzChek fluorogenic substrate; inhibition, % at 5.17 µM; 0.059% of 340,000 active; in the data active = inhibition above about 34%;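 note: 0% = enzyme with vehicle and 100% = wells lacking enzyme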
Target sequence (Q8NCG7 whole entry, looked up): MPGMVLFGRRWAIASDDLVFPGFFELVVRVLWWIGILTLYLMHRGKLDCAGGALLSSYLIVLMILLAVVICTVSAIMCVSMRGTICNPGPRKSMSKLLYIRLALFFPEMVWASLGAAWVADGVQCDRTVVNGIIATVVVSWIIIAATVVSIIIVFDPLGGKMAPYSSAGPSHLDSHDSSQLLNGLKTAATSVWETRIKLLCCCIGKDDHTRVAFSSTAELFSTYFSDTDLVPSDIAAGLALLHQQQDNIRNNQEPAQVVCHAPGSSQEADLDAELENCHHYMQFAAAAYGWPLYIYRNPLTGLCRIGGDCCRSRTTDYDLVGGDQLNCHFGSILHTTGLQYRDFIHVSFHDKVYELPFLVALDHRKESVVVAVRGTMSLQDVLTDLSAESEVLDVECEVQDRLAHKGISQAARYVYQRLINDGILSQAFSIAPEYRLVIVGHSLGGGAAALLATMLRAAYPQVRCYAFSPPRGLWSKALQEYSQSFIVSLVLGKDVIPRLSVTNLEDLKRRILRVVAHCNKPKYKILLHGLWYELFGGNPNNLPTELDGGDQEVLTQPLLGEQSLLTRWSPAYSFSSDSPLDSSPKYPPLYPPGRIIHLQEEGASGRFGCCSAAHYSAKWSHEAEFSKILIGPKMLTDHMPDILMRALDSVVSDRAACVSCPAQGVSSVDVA
ABCB6 inh 2 = ABCB6 transporter inhibitors, primary screen, K562-ABCB6 cells, flow cytometry, MLPCN library; ATP-binding cassette sub-family B member 6 (Homo sapiens), Q9NP58; K562-ABCB6 porphyrin accumulation, 1 h; active compounds read low; fluorescence ratio to DMSO, % at 10 µM; 0.19% of 360,000 active;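 active = fluorescence ratio to DMSO below 75%, the collection mean minus 3 SD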;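 note: signal is porphyrin accumulated inside mitochondria; 100% equals median channel fluorescence of DMSO control wells; lower ratio means ABCB6 inhibition with less porphyrin fluorescence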
ANO1 activ = TMEM16A chloride channel activators or potentiators, primary screen, cell-based, HTS. B-score at 10 µM. Anoctamin-1 (Mus musculus), Q8BHY3. 0.3% of 340,000 active. AID 623877, 2012. HEK293 TMEM16A/YFP-H148Q/I152L, iodide quench fluorescence; active compounds read low;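 active = fluorescence-ratio B-score plate-corrected deviation score at least 3 library SD below zero, with starting fluorescence score within 5 deviations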;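 note: channel opened by trigger with iodide after compound preincubation; score built on the fluorescence ratio of max minus min over baseline; more negative score means more quench and so TMEM16A activation or potentiation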
iPSC survival up = enhancers of single-cell hiPSC survival, primary screen, ATPlite luminescence | survival enhancement, % at 20 µM | 100% = ROCK inhibitor wells, 0% = DMSO | 0.044% of 360,000 active; in the data active = survival enhancement above about 18%;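 note: cells exposed to compounds for 16 hours before the ATP read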
TMEM16A reconf = TMEM16A chloride channel inhibitors, confirmation, cell-based, re-confirmation | 39% of 2,300 active | inhibition, % at 10 µM | AID 652189, 2013 | shares compounds with TMEM16A inh | HEK293 TMEM16A/YFP-H148Q, iodide quench fluorescence; ionomycin added to raise cell calcium;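 active = mean duplicate percent inhibition, scaled so buffer wells are 0 and the reference blocker 100, over three buffer SD above buffer mean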
HEK293 Ca mobil = calcium mobilization in TMEM16A/YFP HEK293 cells, confirmation, counter-screen for TMEM16A inhibitor project; shares compounds with TMEM16A inh; Fluo4 calcium mobilization; calcium response (% of ionomycin), % at 10 µM; 2% of 2,300 active;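 active = duplicate-averaged calcium signal over 20% of the ionomycin maximum, relative to buffer baseline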;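 note: each well's signal is peak minus trough fluorescence divided by its pre-addition baseline; 0% = buffer wells and 100% = ionomycin wells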
Parental YFP cnt = iodide YFP quench changes in parental YFP-HEK293, counter-screen for TMEM16A inhibitor project, cell-based. shares compounds with TMEM16A inh. ionomycin. YFP ratio F(max-min)/F0 at 10 µM. 2,300 tested, under 10 active. AID 652233, 2013;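 active = yellow fluorescent protein signal ratio exceeding the buffer control mean by over 5 SD of those controls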;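 note: ratio is mean of duplicate wells from kinetic YFP trace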
ClC-1 rat inh = ClC-1 chloride channel inhibition, selectivity assay for TMEM16A inhibitor project, cell-based, voltage-dependent ClC-1; shares compounds with TMEM16A inh; CHO ClC-1-YFP, iodide influx fluorescence quench; iodide control reads 0, buffer control 100; 2,300 tested, under 10 active; ratio percent, % at 10 µM;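 active = duplicate-mean ratio percent above the mean of iodide-only control wells, which defines zero, plus 5 of their SD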;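 note: higher percent means stronger block of ClC-1 iodide influx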
* hit, by the source's call; i = inactive; x = no result shown.

SMILES	TMEM16A inh	DAGLB inhibitor	ABCB6 inh 2	ANO1 activ	iPSC survival up	TMEM16A reconf	HEK293 Ca mobil	Parental YFP cnt	ClC-1 rat inh
CCN(c1cccc(C(F)(F)F)c1)S(=O)(=O)c1ccc2c(c1)CCN2C(C)=O	25*	0	92	x	0	18%*	i	-0.86	-6
COc1cc(Cl)ccc1OCc1cc(C(=O)N(C)Cc2cccc3cnccc23)no1	100*	1	99	i	1	25%*	i	-1.1	-13
COCCCNC(=O)c1cc(S(=O)(=O)NCCCN2CCCC2=O)ccc1Cl	x	-2	96	i	0	x	x	x	x
COc1cccc(C(O)c2ncc(-c3cccc(F)c3)[nH]2)c1 (stereo unspecified)	x	x	102	x	-1	x	x	x	x
Cc1nnc(SCC(=O)NC(C)(C)C)n1NCc1cccc(Br)c1	i	-1	100	i	1	x	x	x	x
COc1cccc(CN2CCNC(=O)C2CC(=O)NCc2cn3cccc(C)c3n2)c1OC (stereo unspecified)	i	-1	103	i	2	x	x	x	x
Cc1cccc(C(=O)Nc2sc(-c3ccccc3)cc2C(=O)O)c1	25*	10	101	i	0	i	i	-0.85	0
C[C@H](O)C(=O)C1=Nc2c(nc(N)[nH]c2=O)NC1	i	2	96	i	-3	37%*	89%*	-0.53	-2
CCOC(=O)[C@H]1[C@H]2COc3ccc(Cl)cc3[C@@H]2N2C(=O)CN(Cc3ccco3)C(=O)[C@@]12C	x	-5	101	i	1	x	x	x	x
COc1cccc(NC(=O)CN(C)C(=O)c2cc(-c3ccccc3)nn2-c2ccccc2)c1	x	0	104	i	2	x	x	x	x
COCC(=O)Nc1ncc(S(=O)(=O)c2ccc([N+](=O)[O-])cc2)s1	i	2	96	i	1	x	x	x	x
C=CCc1ccc(O)c(-c2cc(CC=C)ccc2O)c1	100*	0	101	i	-4	32%*	i	-0.88	-4
Cc1cccc(CNS(=O)(=O)c2csc(C(N)=O)c2)c1	i	-1	98	i	2	x	x	x	x
CCOC(=O)C1CCN(C(=O)c2ccc(OCC(=O)Nc3ccc(OCC)cc3)c(OC)c2)CC1	i	-1	94	i	0	x	x	x	x
CCOC(=O)c1c(NC(=O)CSc2nnc(-c3ccccc3C)n2C)sc(C(C)=O)c1C	25*	-2	97	i	0	i	i	-0.79	-12
CCCN(CC(=O)Nc1ccccc1C)C(=O)CCNC(=O)c1ccccc1Cl	i	1	97	i	0	x	x	x	x
O=C(Nc1ccc(Cl)c(Cl)c1)Nc1nc(-c2ccccc2)cs1	i	3	99	i	7	x	x	x	x
Cc1ccc(NC(=O)CSc2nc3ccccc3c3nc(CCc4c(C)n[nH]c4C)nn23)cc1F	25*	-1	97	i	0	29%*	i	-0.99	-15
COc1ccc(CCNC(=O)c2cccc(NS(=O)(=O)c3ccccc3F)c2)cc1OC	i	1	99	i	0	x	x	x	x
Nc1ncnc2c1ncn2[C@@H]1O[C@H](CO)C[C@H]1O	100*	-2	131	i	-2	i	i	-0.91	-4
CCSc1nnc(NC(=O)CSc2nccn2-c2cccc(C)c2C)s1	25*	x	x	x	x	i	i	-0.98	-12
O=C(CCN1CCN(S(=O)(=O)c2ccc(Cl)cc2)CC1)Nc1ccc(F)cc1	i	1	94	i	0	x	x	x	x
Cc1ccc(NC(=O)C2(C)CCN2C(=O)CCC2CCCC2)cc1C (stereo unspecified)	x	x	100	x	0	x	x	x	x
CCN(C(=S)NCc1ccccc1)c1cccc2ccccc12	25*	-5	95	i	0	i	i	-1.2	-8
CC1(C)Cc2ccccc2-c2nnc(-c3ccccc3)n21	i	0	92	i	0	x	x	x	x
SMILES	TMEM16A inh	DAGLB inhibitor	ABCB6 inh 2	ANO1 activ	iPSC survival up	TMEM16A reconf	HEK293 Ca mobil	Parental YFP cnt	ClC-1 rat inh
Cc1cccc(S(=O)(=O)C(C#N)c2nc3ccccc3nc2N2CCCC2)c1 (stereo unspecified)	i	-2	194	i	6	x	x	x	x
Cc1ccc2nc(C)c(CN3CCN(c4ccc([N+](=O)[O-])cc4Cl)CC3)n2c1	25*	3	86	i	0	18%*	i	-0.9	-14
COCC1CCN(C(=O)c2cc(COc3ccc4ncccc4c3)on2)CC1	25*	-1	93	i	-1	32%*	i	-0.89	-13
COc1ccc(NC(=O)CN(C)C(=O)CNC(=O)c2cccs2)cc1	i	-3	101	i	0	x	x	x	x
Cc1onc(-c2ccccc2)c1C(=O)NC(=S)NNC(=O)c1cc(-c2ccc(F)cc2)n[nH]1	25*	10	101	i	-1	i	i	-0.84	2
Cc1cc(C)c(C(=O)OCc2csc(CC(=O)Nc3ccccc3C)n2)c(C)c1	25*	-8	77	i	0	i	i	-1.1	-13
O=c1c2ccccc2c(C=Nc2cccc(O)c2)c(O)n1-c1ccc2c(c1)OCO2	25*	2	124	i	-5	i	i	-1.3	3
COc1cc(/C=C2\SC(=S)N(NC(=O)c3ccccc3O)C2=O)ccc1O	i	6	218	i	0	x	x	x	x
O=C(Nc1cc(Cl)cc(Cl)c1)c1cccc(OC(F)F)c1	100*	-4	95	i	5	43%*	i	-1.4	-26
CCCCCCCCC(=O)Nc1cc(C)ccc1OC	100*	-9	93	i	-2	i	i	-1.2	-12
Cc1[nH]c(=O)nc(SCc2cccc(Cl)c2)c1C#N	i	3	109	i	0	x	x	x	x
CC(NC(=O)Cn1cc2c(n1)CCCCC2)c1ccccc1 (stereo unspecified)	25*	2	104	i	2	i	i	-1.2	-3
